Measured values reported in PubChem BioAssay.
“And” between values parts separate entries of the source, which are not always exact repeats. Equal entries are not always repeated. Some compounds were tested as several samples or in several runs, with calls that do not always agree. The source made the active and inactive calls.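 The calls were made as follows, unless noted: active = compounds whose cell count with miR-34 switched on is under 0.7 times the count with it off; inactive = the rest.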

What was measured:
[1] = P. berghei load reduction in hepatocytes – cell-based, HepG2, luciferase luminescence, HepG2 viability, primary screen (AID 624349; in the data active = parasite load remaining mostly below about 12%, no sharp cut-off; inactive = mostly above about 10%;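 also: 100% = mean of DMSO negative control wells on the same plate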); settings: P. berghei liver stage in HepG2, luciferase luminescence, concentration not given here; parasite load remaining: stronger effect = lower value; viability: measured here: HepG2 viability without parasites
[2] = Wnt pathway potentiators raising nuclear beta-catenin – imaging, WNT3A-conditioned medium, mouse C2C12, NPC library, primary screen (AID 1117326; in the data active = nuclear beta-catenin stimulation mostly above about 4.2%, no sharp cut-off; inactive = mostly below about 10%); settings: stronger effect = higher value
[3] = stimulators of insulin release from INS-1E, primary screen, cell-based, 5 mM glucose, NPC library (AID 1117329;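 active = compound raises insulin release from rat beta cells at 5 mM glucose, no numeric limit stated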); settings: rat INS-1E insulin secretion, at 10 µM, stronger effect = higher value
[4] = growth inhibition of GSK3B-pretreated HCT116 cells – cell-based, CellTiter-Glo, 0.2 to 20 µM (AID 1117336;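 active = compounds lowering colon cancer cell viability after pretreatment blocking the GSK3B kinase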); settings: HCT116 viability after GSK3B inhibitor, at 20 µM, stronger effect = higher value
[5] = inhibition of endothelial tube formation, primary screen, imaging, VEGF stimulated, CD31 staining, tube area, NPC library (AID 1117340;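 active = compound that reduces growth-factor-driven endothelial tube area in a mixed cell culture, no cutoff stated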); settings: VEGF-stimulated ADSC/ECFC co-culture, at 10 µM, stronger effect = higher value
[6] = GLP1 release stimulators, primary, NCI-H716, NPC library (AID 1117341;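 active = compound raises GLP1 secretion from the human gut endocrine cells, with no numeric limit stated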); settings: NCI-H716 cells, at 10 µM, stronger effect = higher value
[7] = HCT116 colon cancer cell growth inhibition, primary screen, CellTiter-Glo luminescence, NPC library (AID 1117342;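 active = compounds that lower survival of HCT116 colon cancer cells in the luminescence readout, no numeric limit stated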); settings: at 20 µM (top of the series)
[8] = reduced SW480 viability measured with CellTiter-Glo, NPC library, primary (AID 1117343;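 active = compounds that lower viability of the colon cancer cells in the luminescence readout, with no numeric limit stated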); settings: CellTiter-Glo luminescence; at 20 µM (top of the series)
[9] = NPC library primary testing for decreased DLD-1 cell viability via CellTiter-Glo (AID 1117346;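 active = compounds that lower survival of DLD-1 colon cancer cells in the luminescence readout, no cutoff given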); settings: DLD-1 viability, CellTiter-Glo luminescence; at 20 µM (top of the series)
[10] = target: 6-phosphogluconate dehydrogenase, decarboxylating (Homo sapiens) (UniProt P52209); experiment: inhibition of human phosphogluconate dehydrogenase – biochemical, recombinant enzyme, NADPH absorbance, primary screen (AID 1159550;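 active = at least 20% inhibition of 6-phosphogluconate dehydrogenase activity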); settings: recombinant 6PGD, NADPH absorbance 341 nm; at 10 µM; stronger effect = higher value
Sequence of 6-phosphogluconate dehydrogenase, decarboxylating (Homo sapiens) (P52209 whole entry, looked up): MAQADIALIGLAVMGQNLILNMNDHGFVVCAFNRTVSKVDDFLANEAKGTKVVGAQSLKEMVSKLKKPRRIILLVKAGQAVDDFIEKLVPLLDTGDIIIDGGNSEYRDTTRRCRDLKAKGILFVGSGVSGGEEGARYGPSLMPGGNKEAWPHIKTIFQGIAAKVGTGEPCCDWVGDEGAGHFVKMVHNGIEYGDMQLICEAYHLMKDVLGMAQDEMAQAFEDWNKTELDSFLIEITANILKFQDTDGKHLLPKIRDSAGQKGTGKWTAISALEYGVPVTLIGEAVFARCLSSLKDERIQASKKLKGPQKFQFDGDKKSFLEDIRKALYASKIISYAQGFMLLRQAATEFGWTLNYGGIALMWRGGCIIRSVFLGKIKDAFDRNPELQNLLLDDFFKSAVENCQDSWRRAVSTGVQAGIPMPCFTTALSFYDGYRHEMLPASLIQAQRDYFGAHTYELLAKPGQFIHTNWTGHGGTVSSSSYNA

[11] = EMT-state selective cytotoxicity in co-culture – imaging, PC-3E GFP, TEM4-18 mCherry, primary screen (AID 1345086;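 active = compounds killing one labelled cell type while sparing the other, by normalised counts and ratio limits, not self-fluorescent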;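 as to all read-outs here: cells exposed to compound for 72 h before imaging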;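 as to red/green cell ratio (normalised): normalised mesenchymal count divided by normalised epithelial count so high means epithelial killing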); settings: PC-3E GFP / TEM4-18 mCherry co-culture, imaging cell counts, at 1 µM; for red/green cell ratio (normalised): actives lie on both sides
[12] = test system: Aerobactin synthetase IucA (Klebsiella pneumoniae hvKP1); experiment: IucA enzyme inhibition, primary screen, biochemical, Spectrum library (AID 1346200; call rule not given here;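 also: 100% = wells without compound and 0% = wells lacking enzyme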); settings: malachite green pyrophosphate, A620, at 8 µM, stronger effect = lower value
[13] = viability loss with induced miR-34 in A549 – imaging, A549 dox-inducible miR-34, nuclei and caspase counts, primary screen (AID 1347080); settings: A549 miR-34 inducible, Hoechst nuclei count, 48 h
[14] = MELAS cybrid and Rieske KO viability enhancers – cell-based, MELAS cybrids, Rieske KO mouse fibroblasts, CellTiter-Glo, primary screen (AID 1508586;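 active = mean z-score across replicates of 1.96 or higher in either the MELAS or the Rieske mutant cell line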;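 also: z relative to plate mean and SD of compound and empty wells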); settings: low glucose
[15] = target: NAD(+) hydrolase SARM1 (Homo sapiens) (UniProt Q6SZW1); experiment: blocking NAD cleavage by SARM1 SAM-TIR – cell lysate, NAD-Glo luminescence (AID 1508614;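 active = compound whose remaining NAD level is above about 45 nM, limit read from the data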;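 also: higher remaining NAD means stronger inhibition of SARM1 NADase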); settings: SAM-TIR HEK293T lysate NADase, at 1 µM, stronger effect = higher value
Sequence of NAD(+) hydrolase SARM1 (Homo sapiens) (Q6SZW1 whole entry, looked up, the tested form may be a part): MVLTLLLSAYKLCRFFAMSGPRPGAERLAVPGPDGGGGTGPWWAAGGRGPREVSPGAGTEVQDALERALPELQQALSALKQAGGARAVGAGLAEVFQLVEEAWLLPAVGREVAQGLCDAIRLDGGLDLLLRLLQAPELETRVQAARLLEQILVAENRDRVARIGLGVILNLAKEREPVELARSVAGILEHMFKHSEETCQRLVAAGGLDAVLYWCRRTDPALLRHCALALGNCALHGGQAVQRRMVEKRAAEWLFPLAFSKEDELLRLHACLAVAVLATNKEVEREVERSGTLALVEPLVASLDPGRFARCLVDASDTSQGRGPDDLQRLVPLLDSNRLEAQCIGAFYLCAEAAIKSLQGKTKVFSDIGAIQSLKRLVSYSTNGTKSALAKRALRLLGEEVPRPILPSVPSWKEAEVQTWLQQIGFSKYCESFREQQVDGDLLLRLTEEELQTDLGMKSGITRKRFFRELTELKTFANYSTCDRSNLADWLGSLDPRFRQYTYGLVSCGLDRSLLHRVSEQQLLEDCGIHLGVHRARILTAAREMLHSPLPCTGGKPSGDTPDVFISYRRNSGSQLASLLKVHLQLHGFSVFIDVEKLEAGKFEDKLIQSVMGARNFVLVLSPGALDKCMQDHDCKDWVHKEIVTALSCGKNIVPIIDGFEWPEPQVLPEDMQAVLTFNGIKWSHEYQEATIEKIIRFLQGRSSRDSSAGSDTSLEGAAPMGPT

[16] = target: Mitogen-activated protein kinase 7 (Homo sapiens) (UniProt Q13164); experiment: Gal4-ERK5 driven luciferase induction – cell-based, HTS, primary screen (AID 1508626;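 active = luciferase signal above three times the same-plate solvent-only control wells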;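 also: luciferase driven by Gal4-ERK5 fusion binding five Gal4 sites before minimal TATA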); settings: HeLa Gal4-ERK5 transactivation, 18 h, at 5 µM, stronger effect = higher value
Sequence of Mitogen-activated protein kinase 7 (Homo sapiens) (Q13164 whole entry, looked up, the tested form may be a part): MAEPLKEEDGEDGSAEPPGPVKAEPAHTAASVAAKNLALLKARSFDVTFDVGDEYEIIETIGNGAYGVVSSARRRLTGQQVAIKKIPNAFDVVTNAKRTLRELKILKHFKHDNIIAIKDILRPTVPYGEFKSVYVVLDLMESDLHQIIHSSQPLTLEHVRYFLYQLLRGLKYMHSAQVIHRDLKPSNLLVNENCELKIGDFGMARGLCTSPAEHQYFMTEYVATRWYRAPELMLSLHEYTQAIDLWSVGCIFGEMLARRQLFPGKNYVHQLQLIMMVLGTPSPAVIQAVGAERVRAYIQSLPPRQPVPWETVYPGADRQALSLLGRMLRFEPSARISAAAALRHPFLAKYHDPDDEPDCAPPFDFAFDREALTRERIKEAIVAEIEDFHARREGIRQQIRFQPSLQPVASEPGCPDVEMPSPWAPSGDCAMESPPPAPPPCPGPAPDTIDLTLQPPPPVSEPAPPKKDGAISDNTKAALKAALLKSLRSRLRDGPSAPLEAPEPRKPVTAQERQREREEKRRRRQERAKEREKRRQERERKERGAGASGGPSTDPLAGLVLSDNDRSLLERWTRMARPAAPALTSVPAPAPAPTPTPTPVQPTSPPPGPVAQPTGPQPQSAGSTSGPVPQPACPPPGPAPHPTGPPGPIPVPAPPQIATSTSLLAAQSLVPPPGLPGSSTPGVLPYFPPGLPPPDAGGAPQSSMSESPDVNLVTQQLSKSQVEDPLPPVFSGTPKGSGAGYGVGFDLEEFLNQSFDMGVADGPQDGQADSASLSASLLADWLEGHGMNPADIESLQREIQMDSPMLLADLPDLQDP

[17] = galactose survival enhancers in mitochondrial complex I cybrids – cell-based, galactose medium, ATP luminescence, primary screen (AID 1645843;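 active = z-score of at least 1.8 in each of two replicates, scored against plate mean and spread of sample wells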;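 also: positive z means more ATP and so rescue of galactose-driven cybrid death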); settings: complex I mutant cybrid cells, 72 h, stronger effect = higher value
[18] = yeast 75Q aggregation reduction – 75Q-TubU reporter (AID 1593); settings: Yeast 75Q polyglutamine aggregation reporter
[19] = blockers of cytochrome c efflux from mitochondria – biochemical, purified mitochondria (AID 1603); settings: stronger effect = lower value;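 also: mouse liver mitochondria challenged with calcium chloride; signal normalized to the plate average as 100%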
[20] = polyglutamine aggregate formation blockers (AID 1604); settings: polyglutamine-induced protein aggregation inhibition assay; stronger effect = higher value; tested at 2.5 µM
[21] = measured here: epithelial PC-3E GFP cell survival
[22] = measured here: mesenchymal TEM4-18 mCherry cell survival
[23] = measured here: relative caspase fold change +Dox/-Dox
[24] = measured here: total cells with miR-34 induction, stronger effect = lower value
[25] = measured here: total cells without miR-34 induction
[26] = MELAS cybrid survival, CellTiter-Glo 48 h, stronger effect = higher value
[27] = Rieske KO mouse fibroblast survival, CellTiter-Glo 72 h

Structure (SMILES): CCC1(C2=NCCN2)Cc2ccccc2O1 (centres undefined)
- parasite load remaining [1]: 40% (inactive)
- viability [1]: 95.5%
- nuclear beta-catenin stimulation ([2]; at 10 µM): 1.3% (inactive)
- nuclear beta-catenin stimulation ([2]; stimulation, at 2 µM): -0.1%
- insulin secretion stimulation [3]: 3% (inactive)
- viability decrease [4]: -18.3% (inactive)
- tube area decrease [5]: 6.6% (inactive)
- GLP1 secretion stimulation [6]: 2.2% (inactive)
- inhibition of viability [7]: 3.97% (inactive)
- viability decrease (inhibition) [8]: 3% (inactive)
- viability decrease (inhibition) [9]: 0.7% (inactive)
- inhibition [10]: 2.64% (inactive)
- red/green cell ratio (normalised) ([11]; counts scaled to control wells, 1 = unselective): 0.88 (inactive)
- normalised cell number [11, 21]: 1.21
- normalised cell number [11, 22]: 1.07
- activity remaining [12]: 92.2% (inactive)
- fold change ([13]; stronger effect = lower value): 0.923 (inactive) and 0.953 (inactive) and 0.905 (inactive)
- fold change [13, 23]: 1.9 and 0.731 and 1.02
- cell count [13, 24]: 9860 and 8980 and 10100
- cell count [13, 25]: 10700 and 9420 and 11200
- z-score [14, 26]: -0.478 (inactive)
- z-score [14, 27]: -0.349
- remaining NAD [15]: 10 nM (inactive)
- luciferase signal [16]: 140 AU (inactive)
- z-score [17]: 0.21 (inactive) and 0.18 (inactive) and 0.695 (inactive)

Structure (SMILES): O=C(O)c1nn(Cc2ccc(Cl)cc2Cl)c2ccccc12
- nuclear beta-catenin stimulation ([2]; at 10 µM): 1.4% (inactive)
- nuclear beta-catenin stimulation ([2]; stimulation, at 2 µM): 4.8%
- insulin secretion stimulation [3]: 4.2% (inactive)
- viability decrease [4]: 31.1% (inactive)
- tube area decrease [5]: -29.5% (inactive)
- GLP1 secretion stimulation [6]: 4.9% (inactive)
- inhibition of viability [7]: 19.6% (inactive)
- viability decrease (inhibition) [8]: 24.5% (inactive)
- viability decrease (inhibition) [9]: 3.6% (inactive)
- inhibition [10]: 4.63% (inactive)
- red/green cell ratio (normalised) [11]: 0.98 (inactive)
- normalised cell number [11, 21]: 0.85
- normalised cell number [11, 22]: 0.83
- fold change ([13]; stronger effect = lower value): 1.1 (inactive) and 0.951 (inactive) and 0.966 (inactive)
- fold change [13, 23]: 0.953 and 0.659 and 0.627
- cell count [13, 24]: 10200 and 7460 and 7860
- cell count [13, 25]: 9270 and 7840 and 8130
- z-score [14, 26]: -0.0995 (inactive)
- z-score [14, 27]: -0.0829
- remaining NAD [15]: 10 nM (inactive)
- z-score [17]: 2.35 (active) and 0.985 (inactive)

Structure (SMILES): CN(C)[C@@H]1C(=O)C(C(N)=O)=C(O)[C@@]2(O)C(=O)C3=C(O)c4c(O)cccc4[C@@](C)(O)[C@H]3C[C@@H]12
- score [18]: 0.85
- cytochrome c release ratio [19]: 2.45
- inhibition of aggregation [20]: 47.2%
- nuclear beta-catenin stimulation ([2]; at 10 µM): 1% (inactive)
- nuclear beta-catenin stimulation ([2]; stimulation, at 2 µM): 1.9%
- insulin secretion stimulation [3]: 2.5% (inactive)
- viability decrease [4]: -202% (inactive)
- tube area decrease [5]: 9.8% (inactive)
- GLP1 secretion stimulation [6]: -2.8% (inactive)
- inhibition of viability [7]: 12.1% (inactive)
- viability decrease (inhibition) [8]: 43.4% (inactive)
- viability decrease (inhibition) [9]: 73.3% (active)
- inhibition [10]: -5.09% (inactive)
- red/green cell ratio (normalised) [11]: 0.98 (inactive) and 1.18 (inactive)
- normalised cell number [11, 21]: 0.93 and 1.05
- normalised cell number [11, 22]: 0.91 and 1.24
- activity remaining [12]: 92.7% (inactive)
- cell count [13, 25]: 7550 and 8910 and 10100
- z-score [14, 26]: 4.37 (active) and -3.68 (inactive) and 0.0486
- z-score [14, 27]: 0.792 and -3.53 and 2.26
- remaining NAD [15]: 10 nM (inactive)
- luciferase signal [16]: 324 AU (active)
- z-score [17]: 2.65 (active)

Structure (SMILES): CCCC1CCCCN1 (centres undefined)
- nuclear beta-catenin stimulation ([2]; at 10 µM): 0.5% (inactive)
- nuclear beta-catenin stimulation ([2]; stimulation, at 2 µM): 0.1%
- insulin secretion stimulation [3]: -0.9% (inactive)
- viability decrease [4]: -0.7% (inactive)
- tube area decrease [5]: 2.4% (inactive)
- GLP1 secretion stimulation [6]: 0% (inactive)
- inhibition of viability [7]: -0.2% (inactive)
- viability decrease (inhibition) [8]: 8% (inactive)
- viability decrease (inhibition) [9]: -1.85% (inactive)
- inhibition [10]: 18.6% (inactive)
